Screening results from PubChem BioAssay.
ClpP mod – qHTS Assay for Activators of ClpP; ATP-dependent Clp protease proteolytic subunit (Bacillus subtilis (strain 168)), P80244; purified B. subtilis ClpP, FRET peptide cleavage, 20 min; Potency, µM (titrated, usually from 57.5 µM), for the others: at the highest dose activity change, negative = active; 1.9% of 340,000 active; active means well fitted falling curve with a large enough effect; inconclusive means small, poorly fitted or top-dose-only effect; inactive means no such curve, though single readings can be large or run the other way; further: potency means the concentration at half of the fitted maximal effect; the source files actives as falling curves though it sought activators and does not explain the sign; nearly all actives have a fitted effect of over 65% in size
Target sequence (P80244 whole entry, looked up): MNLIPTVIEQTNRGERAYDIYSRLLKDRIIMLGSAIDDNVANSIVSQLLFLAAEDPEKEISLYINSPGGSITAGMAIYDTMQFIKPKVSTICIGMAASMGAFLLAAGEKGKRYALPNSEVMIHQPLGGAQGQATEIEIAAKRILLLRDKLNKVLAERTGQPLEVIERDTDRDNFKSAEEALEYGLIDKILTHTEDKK
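ClpP 10 microg/mL final, pH 8 Tris/KCl buffer with BSA, glycerol, Tween-20; compound pinned in; FRET-FV substrate; RT 20 min; Ex320/Em430; ΔFRET vs ADEP 5.8 microM, DMSO, no enzyme.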
DT40 TDP1 no CPT – qHTS for Inhibitors of human tyrosyl-DNA phosphodiesterase 1 (TDP1): qHTS in cells in absence of CPT; DT40 Tdp1-/- hTDP1 cells, no CPT, ATP luminescence, 48 h; Potency, µM (doses to about 46.2 µM), without a hit: top-dose activity change, negative = growth inhibition, most hits filed as inhibitors; 15% of 420,000 active; AID 686978, 2013; further: potency means the concentration at half of the fitted maximal effect; on the % scale 0 is the no-effect control and ±100 the full control effect; nearly all actives have a fitted effect of over 55% in size
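Chicken DT40 Tdp1-/- cells stably complemented with human TDP1 were seeded at 400 cells/well with DMSO in place of 20 nM camptothecin. After compound pinning, cells grew at least 48 hr at 37 °C; viability read by CellTiter-Glo luminescence.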
D3 ag – D3 dopamine receptor (human) agonism; P35462; D3R DiscoveRx beta-arrestin cells, luminescence, 90 min; max activation, %; 0.58% of 410,000 active; in the data active means max activation above about 30%; further: 0% is about no effect
Target sequence (P35462 whole entry, looked up): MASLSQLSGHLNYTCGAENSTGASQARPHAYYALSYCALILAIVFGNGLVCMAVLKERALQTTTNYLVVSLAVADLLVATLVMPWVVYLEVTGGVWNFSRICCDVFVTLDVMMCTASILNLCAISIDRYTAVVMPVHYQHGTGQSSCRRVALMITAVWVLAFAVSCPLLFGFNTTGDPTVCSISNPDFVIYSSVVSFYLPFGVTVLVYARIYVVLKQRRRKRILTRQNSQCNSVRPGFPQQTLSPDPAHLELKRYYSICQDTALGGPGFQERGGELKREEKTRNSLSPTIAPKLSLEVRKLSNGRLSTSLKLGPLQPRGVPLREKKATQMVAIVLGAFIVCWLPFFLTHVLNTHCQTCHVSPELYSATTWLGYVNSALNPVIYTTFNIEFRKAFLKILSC
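Agonist mode: compounds and dopamine controls were applied to plated cells for 90 min at 37 degrees C after an overnight attachment at 1500 cells/well. Luminescent read-out followed 30 - 60 minutes at room temperature with DiscoveRx detection reagent.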
TDP1 cell CPT – DT40-hTDP1 cell growth loss with CPT | Potency, µM (series often up to 46.2 µM), inactives show top-dose activity change, negative = growth inhibition, actives largely listed as inhibitors | 12% of 420,000 active | AID 686979 | chicken DT40 Tdp1-/-;hTDP1 cells + 20 nM CPT, ATP luminescence, 48 h; further: potency means the concentration at half of the fitted maximal effect; on the % scale 0 is the no-effect control and ±100 the full control effect; nearly all actives have a fitted effect of over 55% in size
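Chicken DT40 Tdp1-/- cells stably complemented with human TDP1 were seeded at 400 cells/well in medium containing 20 nM camptothecin, exposed to pin-transferred compounds, and grown at 37 °C for at least 48 hr. Viability was read as ATP luminescence.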
DRD3 antagonist – D3 dopamine receptor (human) antagonism; max response, negative = inhibition, %; D3R cells, DiscoveRx beta-arrestin luminescence, antagonist mode; stronger effect = lower value; 2.5% of 360,000 active; AID 652054; in the data active means max response below about -50%; inconclusive means no clear call, values can overlap the other calls; further: on the % scale 0 is the no-effect control and ±100 the full control effect
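Cells expressing the human receptor were seeded at 1500 cells/well, incubated overnight at 37 degrees C in 5% CO2, then exposed to library compounds with dopamine controls for 90 minutes at 37 degrees C before luminescent detection.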
IL-1B inflam inh – inhibitors of inflammasome signaling (IL-1 beta secretion); THP-1 LPS/ATP IL-1B secretion, AlphaLISA, 16 h; stronger effect = lower value; activity change, % at 57.5 µM; 4.7% of 360,000 active; AID 743279; in the data active means activity change below about -50%; inconclusive means mostly about -30% to -49%; further: on the % scale 0 is the no-effect control and ±100 the full control effect
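Secreted IL-1B measured by AlphaLISA bead assay after 16 h compound exposure of THP-1 cells; compounds (final up to 57.5 uM) added 1 h before LPS (250 ng/mL) and ATP (1.25 mM) stimulation; lower signal means less secretion.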
Active calls of the source: *; i = inactive; u = inconclusive; x = no result given. Rows were chosen to be rich in hits. Some 21% of all compounds tested hit in one or more screens of this group. Unless noted, the call rests on the fitted dose curve; in most records, active means well fitted inhibition curve with a large enough effect; inconclusive means small, poorly fitted or top-dose-only effect; inactive means flat fitted curve, though single readings scatter.

SMILES | ClpP mod | DT40 TDP1 no CPT | D3 ag | TDP1 cell CPT | DRD3 antagonist | IL-1B inflam inh
OC(COc1ccc(CN2CCCCO2)cc1)CN1CCCCC1 (stereo not drawn) | x | -2% | -24 | 0% | -13 | 0
COC(=O)C1CCN(C(=O)/C=C/c2ccc3c(c2)OCO3)CC1 | -14% | 16µM* | -4 | u | -30 | 23
COc1cccc(C(=O)NN2c3ccccc3CCc3ccccc32)c1 | -3% | 10µM* | -3 | 21µM* | -7 | 9
Cc1ccc(C(O)c2ncc(-c3cccc(C(F)(F)F)c3)[nH]2)cc1F (stereo not drawn) | -9% | 13µM* | -14 | 26µM* | -2 | -5
CC(=O)Oc1cc2cccc(OC(C)=O)c(=O)c2c(OC(C)=O)c1OC(C)=O | 0% | 18µM* | 16 | 4.6µM* | -15 | 11
O=C(N/C(=C/c1cccs1)C(=O)N1CCOCC1)c1cccs1 | 1% | 6% | 7 | 7% | 4 | 15
NNC(=O)CNC(c1ccccc1)c1cc(Br)ccc1NC(=O)c1cccc(Cl)c1 (stereo not drawn) | -8% | u | 4 | u | -4 | -20
c1ccc2c(c1)CCCN2 | -1% | 6% | x | 4% | x | x
COc1ccc(-n2nc(C(=O)NCc3ccc(F)cc3Cl)c3c4ccccc4n(C)c3c2=O)cc1Cl | -5% | -1% | -9 | -1% | x | x
CC(C)CC(=O)Nc1ccc(C(=O)COc2ccc(-c3nnco3)cc2)cc1 | -1% | 23µM* | 2 | u | 16 | -13
N#C/C(=C\c1cc([N+](=O)[O-])ccc1Cl)C(N)=O | x | 2.9µM* | -6 | 2.6µM* | -24 | -89*
COc1ccc(N2C(=O)CC(Sc3ncn[nH]3)C2=O)c(OC)c1 (stereo not drawn) | -2% | 2.9µM* | 8 | 2.9µM* | 40 | -17
COc1ccccc1N1CCN(C(=O)c2ccc(-c3nc4ccccc4s3)o2)CC1 | -5% | 16µM* | -13 | 23µM* | 25 | 13
COc1ccc(C(=O)Nc2ccc(Cl)c(S(=O)(=O)N3CCOCC3)c2)cc1 | x | u | 7 | u | 13 | -75*
CCOC(=O)C1CCN(CCC(=O)Nc2ccc(OC)cc2)CC1 | -3% | 1% | -13 | 9% | x | x
CC1CC(C(=O)Nc2ccccc2)C(=O)O1 (stereo not drawn) | x | 2% | 8 | 1% | 1 | 4
CCCCn1c(CCC)nc([N+](=O)[O-])c1Sc1ccc(Cl)cn1 | 0% | u | -2 | 18µM* | -4 | u
NC(=O)c1ccc(NC(=O)COC(=O)c2cc3c(s2)CCC3)cc1 | -18% | -23% | 4 | u | 3 | 15
COc1ccccc1CN1CCC2(CC1)CCN(C(C)=O)CC2 | x | 26% | x | 14% | x | x
Cc1cc(N2CCN(C)CC2)nc2ccc(NC(=S)N3CCN(c4ccc(F)cc4)CC3)cc12 | -1% | 10µM* | -9 | u | -18 | 212
Cc1ccccc1CN(C)C(=O)COC(=O)c1ccc2[nH]c(C)c(C)c2c1 | -5% | u | 2 | 16µM* | -4 | -61*
COc1ccc(-c2cc(C(=O)N3CCN(c4ncccn4)CC3)c3ccccc3n2)c(OC)c1 | u | 23µM* | -2 | u | 21 | 7
O=C(NC1CCC(n2cc(C(=O)NC3CC3)nn2)CC1)C(=O)c1ccccc1 (stereo not drawn) | x | -4% | x | -12% | x | x
Cc1ccc(NC(=O)c2cccc(S(=O)(=O)N3CCN(c4ccc(F)cc4)CC3)c2)nc1 | -5% | u | 4 | 15µM* | 0 | 1
CCOc1ccccc1NC(=O)CN1C=NS(=O)(=O)c2ccccc21 | 0% | -13% | -1 | -13% | x | x
SMILES | ClpP mod | DT40 TDP1 no CPT | D3 ag | TDP1 cell CPT | DRD3 antagonist | IL-1B inflam inh
CNc1nnc(Sc2ncccc2[N+](=O)[O-])s1 | x | 16µM* | 3 | 8.2µM* | -21 | x
CS(=O)(=O)N1CCN(C(=S)NCc2ccc(Cl)cc2)CC1 | x | -16% | -9 | 7% | -5 | -9
Cc1cc(OCC(=O)N(Cc2ccco2)c2c(N)n(Cc3ccccc3)c(=O)[nH]c2=O)ccc1Cl | 4% | u | -3 | 26µM* | -16 | -23
Cc1ccc(SC[C@H](c2ccccc2)N2CCN(C)CCC2=O)cc1 | -5% | u | -14 | -16% | 4 | -3
COc1cc(Cn2c3ccc(NC(=S)NCc4ccc(C)cc4)cc3c(=O)n2C)ccc1F | 4% | 21µM* | -6 | u | 0 | -29
CC(=O)c1cc(-c2ccc(F)cc2)n(CCC(=O)NC2CCCCC2)c1C | 0% | u | -6 | u | x | x
CSc1cccc(NC(=O)COC(=O)c2ccccn2)c1 | 2% | u | -5 | -9% | -6 | 12
O=C(CCN1CCN2CCCC2C1)N1c2ccccc2Sc2ccc(Cl)cc21 (stereo not drawn) | 0% | u | -16 | u | -54* | -9
COc1ccc(NC(=O)CCS(=O)(=O)c2ccc(OC)cc2)cc1 | 2% | u | 1 | -27% | 33 | -4
CC(=O)c1cccc(NCC(=O)Nc2cccc(S(=O)(=O)N3CCCCC3)c2)c1 | 1% | u | 3 | u | 15 | -6
CCOc1cccc(C(=O)Nc2ccc(NC(=O)c3ccc(Br)cc3)cc2)c1 | 0% | -3% | -21 | -21% | x | x
Fc1ccc(-n2c(=S)[nH]c3cccnc32)cc1 | 0% | u | -9 | -29% | -14 | 18
COCOc1cccc(CN2CCC(C)(Oc3ccc(C(C)=O)cc3)C2)c1 (stereo not drawn) | -4% | u | -6 | u | 10 | -8
COc1cc(NC(=O)CCc2c(C)nc3cc(-c4ccccc4)nn3c2C)cc(OC)c1OC | 0% | 21µM* | 2 | u | x | x
COC(=O)c1cccc(NC(N)=S)c1 | x | -8% | -3 | -33% | -22 | -29
Cc1csc2nc(COC(=O)c3ccc(NC(=O)C(C)Oc4ccccc4)cc3)cc(=O)n12 (stereo not drawn) | 3% | u | -20 | u | x | x
C=CCn1c(SCn2nnc3ccccc3c2=O)nc2scc(-c3cccs3)c2c1=O | -1% | -1% | 1 | 9% | u | -6
